Experimental findings from PubChem BioAssay are described below.

Test [1] can be described thus: anti-His antibody binders, primary screen, artefact control for SMM control protein annotation, biochemical, small-molecule microarray, 635 nm fluorescence (AID 1128).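 Further: score merges feature fluorescence with signal-to-noise for each printed compound spot.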 The conditions noted are these: anti-His Alexa647 antibody binding, higher = more signal.
The subject of test [2] is Human papillomavirus type 1a E7 protein (residues 1-88). Nature of the test: HPV1a E7 small-molecule binders, primary screen, biochemical, small-molecule microarray, residues 1-88, 635 nm (AID 1129). The conditions noted are these: small-molecule microarray binding, fluorescence 635 nm; higher = more signal.
Test [3] addresses Focal adhesion kinase 1 (Homo sapiens) (UniProt Q05397). Nature of the test: small-molecule microarray binders of FAK, primary screen, biochemical, 635/667 nm fluorescence, BSA, DTT (AID 1130).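 Further: composite of spot emission at 667 nm and signal to noise over triplicate slides.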 To be noted: PTK2 binding, 635 nm fluorescence, higher = more signal.
For test [4], the system named is Fibrinogen (Alexa647-labelled). Nature of the test: fibrinogen binders on compound microarrays, profiling panel, artefact control for SMM control-protein annotation, biochemical, small-molecule microarray, 635/667 nm fluorescence (AID 1131).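 Further: z-score merges 667 nm fluorescence with per-spot signal-to-noise over triplicate slides.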 The conditions noted are these: fibrinogen-A647 binding fluorescence, higher = more signal.
Test [5] has as its target Follistatin (Homo sapiens) (UniProt P19883). Nature of the test: follistatin binders on small-molecule microarrays, primary screen, biochemical, small-molecule microarray, 635/667 nm fluorescence (AID 1132). The conditions noted are these: FST binding, 635 nm fluorescence, higher = more signal.
For test [6], the target named is Fibroblast growth factor 2 (Homo sapiens) (UniProt P09038). The experiment in a line: FGF2 binders on small-molecule microarrays, primary screen, biochemical, small-molecule microarray, 635/667 nm fluorescence (AID 1133). To be noted: small-molecule microarray binding, FGF2, fluorescence 635/667; higher = more signal.
Chain of Fibroblast growth factor 2 (Homo sapiens) (P09038 whole entry, looked up): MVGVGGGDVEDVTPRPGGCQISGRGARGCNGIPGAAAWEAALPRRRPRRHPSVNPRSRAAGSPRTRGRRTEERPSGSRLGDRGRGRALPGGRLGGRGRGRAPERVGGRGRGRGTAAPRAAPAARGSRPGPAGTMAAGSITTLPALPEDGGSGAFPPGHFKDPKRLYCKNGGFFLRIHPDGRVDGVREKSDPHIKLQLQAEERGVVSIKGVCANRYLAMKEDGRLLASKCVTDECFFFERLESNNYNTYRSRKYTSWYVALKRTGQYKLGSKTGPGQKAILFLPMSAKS
Test [7] in a line: mitochondrial membrane potential change in A549 cells, profiling panel, cell-based, JC-1 fluorescence, basal, 24 h, 100 nL (AID 1138).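 Further: A549 lung adenocarcinoma cells under basal conditions with no added stimulus; test concentration not given here.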 The conditions noted are these: higher = more signal.
The subject of a further test is Lefty1. The experiment in a line: Lefty1 binders on small-molecule microarrays, primary screen, biochemical, small-molecule microarray, 635/667 nm fluorescence (AID 1139). To be noted: small-molecule microarray binding, fluorescence 635/667; higher = more signal.
The test system of test [8] is wheat germ agglutinin (Triticum aestivum), Alexa647-labelled. The experiment in a line: wheat germ agglutinin binders on compound microarrays, profiling panel, artefact control for SMM control-protein annotation, biochemical, small-molecule microarray, 635/667 nm fluorescence (AID 1140).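 Further: score merges 667 nm feature emission with signal to noise over triplicate slides.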 To be noted: WGA-A647 binding, 635 nm fluorescence, higher = more signal.
For test [9], the target named is Luciferin 4-monooxygenase (Photinus pyralis) (UniProt P08659). Nature of the test: firefly luciferase enzyme inhibitors, primary screen, biochemical, luminescence, purified enzyme, 2006 set (AID 1141).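 Further: cell-free assay with purified firefly luciferase at 100 ng per well in PBS; test concentration not given here.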 The conditions noted are these: SteadyGlo luminescence, 30 min, higher = more signal, called active from +8 up or from −8 down.
Chain of Luciferin 4-monooxygenase (Photinus pyralis) (P08659 whole entry, looked up): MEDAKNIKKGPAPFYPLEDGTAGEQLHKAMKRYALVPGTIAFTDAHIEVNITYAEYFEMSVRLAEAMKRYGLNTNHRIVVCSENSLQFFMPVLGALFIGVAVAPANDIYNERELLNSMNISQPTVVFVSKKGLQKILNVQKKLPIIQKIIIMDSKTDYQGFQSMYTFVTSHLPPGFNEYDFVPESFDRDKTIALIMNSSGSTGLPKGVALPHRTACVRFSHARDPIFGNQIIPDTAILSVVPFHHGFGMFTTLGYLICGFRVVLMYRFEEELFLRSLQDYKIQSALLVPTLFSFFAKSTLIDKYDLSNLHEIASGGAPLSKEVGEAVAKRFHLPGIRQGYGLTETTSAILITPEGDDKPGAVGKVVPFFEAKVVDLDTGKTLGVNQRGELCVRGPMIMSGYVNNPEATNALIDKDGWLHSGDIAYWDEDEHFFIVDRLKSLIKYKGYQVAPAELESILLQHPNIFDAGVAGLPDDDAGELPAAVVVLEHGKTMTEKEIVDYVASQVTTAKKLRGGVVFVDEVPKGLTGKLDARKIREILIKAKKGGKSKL
Test [10] deals with Wnt5a (protein binding on small-molecule microarray). Nature of the test: Wnt5a binders on small-molecule microarray, primary screen, biophysical, 635/667 nm fluorescence (AID 1142).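 Further: fluorescence read at 667 nm with signal to noise per printed feature.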 The conditions noted are these: 635 nm fluorescence, higher = more signal.
The nature of test [11]: cell viability in Huh7 cells, primary screen, cytotoxicity control for HCV replication inhibitor project, CellTiter-Glo luminescence, basal, 48 h (AID 1143).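 Further: Huh7 hepatoma cells carrying a hepatitis C replication reporter with no stimulus; test concentration not given here.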 The conditions noted are these: Huh7 HCV replicon, higher = more signal, called active from +8 up or from −8 down. (Cellular ATP, detected with luciferase, serves as a proxy for viable cell number.)
The nature of test [12]: P. aeruginosa biofilm formation inhibitors, primary screen, PAO1 strain, BacTiter-Glo luminescence, LB-PBS (AID 1144). The conditions noted are these: 12 h, higher = more signal.
Test [13] can be described thus: CREB reporter modulators without forskolin, primary screen, cell-based, PC12, CRE-LacZ reporter, unstimulated (AID 1145). To be noted: no forskolin, luminescence, 4.5 h, higher = more signal, called active from +8 up or from −8 down.
Test [14] can be described thus: CREB reporter modulators under forskolin, primary screen, cell-based, PC12, CRE-LacZ reporter, forskolin-stimulated (AID 1146).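 Further: PC12 cells with 6xCRE LacZ reporter stimulated by forskolin 10 µM; beta-galactosidase reporter signal reflecting CREB driven transcription.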 The conditions noted are these: luminescence, 4.5 h, higher = more signal, called active from +8 up or from −8 down.
Test [15] concerns the target Streptavidin (Streptomyces avidinii) (UniProt P22629). Nature of the test: streptavidin binders on small-molecule microarray, primary screen, artefact control for SMM compound annotation, biophysical, 635/667 nm fluorescence (AID 1147).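 Further: signal reflects streptavidin binding to arrayed compounds as a control protein.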 The conditions noted are these: streptavidin binding, higher = more signal.
Test [16] in a line: small-molecule binders of probe aInhba, primary screen, biochemical, small-molecule microarray, 635/667 nm fluorescence (AID 1148).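 Further: score merges 667nm spot fluorescence with signal-to-noise for antibody binding to printed compounds.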 To be noted: higher = more signal.
Test [17] concerns the target Torsin-1A (Homo sapiens) (UniProt O14656). The experiment in a line: torsin A binders from cell lysate, primary screen, small-molecule microarray, wild-type, 635/667 nm (AID 1149). To be noted: COS7 hTOR1A-WT lysate, 635 nm fluorescence, higher = more signal.
The target is the same in test [18]. Nature of the test: small-molecule binders of mutant TOR1A in lysate, primary screen, cell lysate, small-molecule microarray, COS7 lysate, 635/667 nm fluorescence (AID 1150).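 Further: score pools 667 nm emission and signal to noise measuring lysate protein binding.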 To be noted: COS7 hTOR1A mutant lysate, 635 nm fluorescence, higher = more signal.
In test [19] the test system is Sonic hedgehog protein (Shh). Nature of the test: small-molecule binders of Shh protein, primary screen, biochemical, small-molecule microarray, 635/667 nm fluorescence (AID 1151).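 Further: Shh protein binding to compounds spotted on small-molecule microarray slides; score combines spot fluorescence intensity with signal-to-noise across triplicate slides.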 The conditions noted are these: small-molecule microarray binding, 635 nm fluorescence; higher = more signal.

The source made the active and inactive calls. Unless noted, how the calls were made is not given here.

Chain of Focal adhesion kinase 1 (Homo sapiens) (Q05397 whole entry, looked up): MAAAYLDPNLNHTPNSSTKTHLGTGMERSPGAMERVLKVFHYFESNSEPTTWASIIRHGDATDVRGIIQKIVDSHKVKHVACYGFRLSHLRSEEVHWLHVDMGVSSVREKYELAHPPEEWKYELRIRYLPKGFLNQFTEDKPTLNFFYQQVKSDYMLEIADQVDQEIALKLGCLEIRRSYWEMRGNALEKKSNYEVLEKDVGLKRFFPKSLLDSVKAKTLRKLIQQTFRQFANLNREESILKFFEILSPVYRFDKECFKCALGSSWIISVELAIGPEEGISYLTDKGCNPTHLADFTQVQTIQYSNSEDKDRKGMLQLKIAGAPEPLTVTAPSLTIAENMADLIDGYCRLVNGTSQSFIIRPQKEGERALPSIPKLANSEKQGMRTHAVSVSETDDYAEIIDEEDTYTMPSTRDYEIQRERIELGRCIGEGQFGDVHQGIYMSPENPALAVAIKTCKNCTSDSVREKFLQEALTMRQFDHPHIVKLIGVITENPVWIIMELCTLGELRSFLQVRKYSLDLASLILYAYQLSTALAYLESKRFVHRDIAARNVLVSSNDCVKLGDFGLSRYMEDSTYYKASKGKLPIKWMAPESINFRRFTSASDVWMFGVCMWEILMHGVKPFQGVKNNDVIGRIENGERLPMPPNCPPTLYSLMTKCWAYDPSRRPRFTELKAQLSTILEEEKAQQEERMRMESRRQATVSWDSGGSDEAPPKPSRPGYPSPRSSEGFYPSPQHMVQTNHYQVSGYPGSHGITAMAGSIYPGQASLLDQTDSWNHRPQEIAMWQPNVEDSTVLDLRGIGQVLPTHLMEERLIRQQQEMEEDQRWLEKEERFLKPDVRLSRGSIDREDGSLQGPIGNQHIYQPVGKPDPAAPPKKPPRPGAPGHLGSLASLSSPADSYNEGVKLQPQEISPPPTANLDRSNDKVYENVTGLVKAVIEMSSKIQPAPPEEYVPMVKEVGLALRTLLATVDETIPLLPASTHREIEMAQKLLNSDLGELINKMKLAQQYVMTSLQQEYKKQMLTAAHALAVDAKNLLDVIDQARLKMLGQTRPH
Chain of Streptavidin (Streptomyces avidinii) (P22629 whole entry, looked up): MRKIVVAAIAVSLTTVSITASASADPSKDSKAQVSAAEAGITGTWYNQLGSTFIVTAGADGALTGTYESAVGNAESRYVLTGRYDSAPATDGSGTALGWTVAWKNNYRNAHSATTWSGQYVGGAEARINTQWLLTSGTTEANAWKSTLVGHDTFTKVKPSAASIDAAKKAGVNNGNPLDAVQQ
Chain of Follistatin (Homo sapiens) (P19883 whole entry, looked up): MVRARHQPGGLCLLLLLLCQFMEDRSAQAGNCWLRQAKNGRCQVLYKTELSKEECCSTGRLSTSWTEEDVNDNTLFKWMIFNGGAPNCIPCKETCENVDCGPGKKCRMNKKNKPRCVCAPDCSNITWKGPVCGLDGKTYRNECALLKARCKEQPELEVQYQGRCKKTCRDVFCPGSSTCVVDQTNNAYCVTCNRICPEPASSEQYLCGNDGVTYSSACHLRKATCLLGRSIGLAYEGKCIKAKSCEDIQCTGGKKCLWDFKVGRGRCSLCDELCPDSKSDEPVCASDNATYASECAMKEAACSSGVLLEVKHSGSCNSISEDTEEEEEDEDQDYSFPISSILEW
Chain of Torsin-1A (Homo sapiens) (O14656 whole entry, looked up): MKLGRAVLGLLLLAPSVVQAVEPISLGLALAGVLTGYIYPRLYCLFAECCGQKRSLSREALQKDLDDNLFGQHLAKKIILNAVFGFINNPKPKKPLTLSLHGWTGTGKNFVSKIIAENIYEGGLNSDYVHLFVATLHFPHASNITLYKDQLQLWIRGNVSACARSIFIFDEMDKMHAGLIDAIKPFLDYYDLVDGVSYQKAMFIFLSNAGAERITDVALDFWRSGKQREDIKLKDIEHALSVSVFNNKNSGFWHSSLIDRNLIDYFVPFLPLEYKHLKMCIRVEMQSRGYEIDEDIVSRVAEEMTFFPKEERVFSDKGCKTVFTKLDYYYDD

Consider `COC(=O)[C@@]1(Cc2ccccc2)[C@H]2c3cc(C(=O)N(C)C)n(Cc4ccc(OC)c(OC)c4)c3C[C@H]2CN1C(=O)c1ccccc1`, for which the composite z-score was 1.81 in test [1]; 1.27 in [2]; 0.561 in test [3]; 1.01 in [4]; 0.385 in test [5]; -0.588 in test [6]. Also, the composite z-score in the test with Lefty1 was found to be 0.0922; in [8], 0.995; in test [10], 1.15; in test [15], 1.43; in [16] it was 0.498; in the test with Torsin-1A (Homo sapiens) [17] it was 0.406. In addition, the results for the composite z-score (with Torsin-1A (Homo sapiens) [18]; in test [19]) were 1.16 and -0.735, respectively. Also, the z-score is 0.134 in test [7]; 1.29 (inactive) in [9]; -2.81 (inactive) in test [11]; 0.655 (inactive) in test [12]; 0.394 (inactive) in test [13]; 0.786 (inactive) in [14].

`COc1ccc(CCNC(=O)[C@@]2(c3ccc([N+](=O)[O-])cc3)CC(=O)N(CC34CC5CC(CC(C5)C3)C4)[C@@H]2c2ccc(CO)cc2I)cc1`: the composite z-score in test [1] was determined as 1.35; in test [2], 1.17; in test [3], 0.458; in test [4] it was 0.478; in [5], 1.39; in test [6], 1.37. The composite z-score with Lefty1 was 0.881; in test [8] it was 0.913; in test [10] it was 0.522; in [15], -0.0522; in [16] it was -0.443; with Torsin-1A (Homo sapiens) [17], 0.292. Moreover, the composite z-score in the test with Torsin-1A (Homo sapiens) [18] is 1.05; in [19], 1.75. In addition, the z-score in test [7] is -1.36; in test [9], 0.641 (inactive); in [11], -5.87 (inactive); in test [12], -1.53 (inactive); in [13], 0.378 (inactive); in [14] it was -0.107 (inactive).

With `CC(=O)Nc1cc(Br)ccc1C(=O)NCc1ccccc1`, the composite z-score is 0.69 in [1]; 0.6 in test [2]; 0.265 in test [3]; 0.402 in [4]; -0.0708 in test [5]; -0.327 in [6]. Besides, the composite z-score in the test on Lefty1 is -0.285; in test [8], 0.674; in test [10], -0.0375; in test [15], 0.725; in test [16], -0.0963; with Torsin-1A (Homo sapiens) [17], -0.0164. The composite z-score with Torsin-1A (Homo sapiens) [18] is -0.0323; in test [19] it was -0.24. Also, the z-score in [7] was 2.26; in [9], -0.65 (inactive); in [11], -0.798 (inactive); in [12], 0.0338 (inactive); in test [13], -0.348 (inactive); in [14] it was -1.14 (inactive).

As to `COc1ccc([Si](C)(C)[C@@H]2[C@@H](CC(=O)N3CCC[C@H]3CO)O[C@]3(C(=O)N(Cc4cccc(I)c4)c4ccccc43)[C@H]2C)cc1`, the composite z-score in [1] is 2.04; in test [2] it was 0.781; in [3] it was -0.204; in test [4] it was 0.591; in test [5], 1.39; in [6], 1.76. Moreover, the composite z-score in the test with Lefty1 was 1.64; in test [8] it was 0.481; in test [10], 0.557; in test [15] it was 0.168; in test [16] it was -0.0582; in the test with Torsin-1A (Homo sapiens) [17], 1.36. For the same molecule, the composite z-score with Torsin-1A (Homo sapiens) [18] was 0.789; in test [19] it was 2.14. Besides, the z-score in test [7] is -0.77; in test [9], -0.368 (inactive); in test [11], -4.27 (inactive); in test [12], 0.452 (inactive); in [13], 0.12 (inactive); in [14] it was -0.845 (inactive).

With `O=C1OCC=C[C@H]2OC34C=CCN(Cn5nnc6ccccc65)C(=O)[C@H]3N(CCCCCO)C(=O)[C@@H]4[C@@H]12` (stereo not given in full), the composite z-score in test [1] was 0.181; in test [2], -0.185; in test [3], -0.34; in [4] it was -0.566; in [5], -0.997; in test [6], -0.846. Moreover, the composite z-score is -0.992 with Lefty1; 1.25 in test [8]; 0.238 in test [10]; -0.573 in [15]; -0.348 in [16]; -0.884 with Torsin-1A (Homo sapiens) [17]. In addition, the values for the composite z-score (with Torsin-1A (Homo sapiens) [18]; in [19]) were -1.08 and -0.502, respectively. In addition, the z-score in test [7] is -1.47; in [9] it was 0.365 (inactive); in test [11], -0.17 (inactive); in test [12], -1.03 (inactive); in [13], -0.623 (inactive); in test [14] it was -0.29 (inactive).
